Laboratory results from the supplement of paper PMC10127200.
Where a name gives a salt, the structure may show the parent alone.

Columns and labels:
Assay in all cases: Euclidean distance of Cell Painting phenotypic profile (signed KS, 77 features) to DMSO centroid (dimensionless distance); 5 or 10 uM (library dependent); higher = stronger phenotypic change vs DMSO (phenoactivity)
Settings in all cases: 48 h
786-O = test system: 786-O
Outline: (§1)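 Phenoactivity is defined as the Euclidean distance from a compound profile to the median vehicle profile. Each profile comprised 77 Harmony features, scored as signed Kolmogorov-Smirnov statistics versus same-plate vehicle wells, then plate-position corrected, correlation-weighted and replicate-averaged at the top dose. Five cancer lines and one healthy fibroblast line were exposed to library compounds for 48 h at 10 or 5 uM (0.1% DMSO final).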

A549 = test system: A549
Outline: as §1

DU145 = test system: DU145
Outline: as §1

FB = test system: FB
Outline: as §1

HEPG2 = test system: HEPG2
Outline: as §1

OVCAR4 = test system: OVCAR4
Outline: as §1

SMILES	Euclidean distance (786-O)	Euclidean distance (A549)	Euclidean distance (DU145)	Euclidean distance (FB)	Euclidean distance (HEPG2)	Euclidean distance (OVCAR4)
Nc1ccccc1NC(=O)c1ccc(CNc2nccc(-c3cccnc3)n2)cc1 [Mocetinostat (MGCD0103)]	3.18	3.33	2.95	3.48	3.36	3.38
C[C@@H]1NC(=O)[C@@H](N)CNC(=O)[C@H](C2CCNC(=N)N2)NC(=O)/C(=C/NC(N)=O)NC(=O)[C@H](CNC(=O)CC(N)CCCN)NC1=O.N=C1NCC[C@H]([C@@H]2NC(=O)/C(=C/NC(N)=O)NC(=O)[C@H](CNC(=O)C[C@@H](N)CCCN)NC(=O)[C@H](CO)NC(=O)[C@@H](N)CNC2=O)N1 [Capreomycin Sulfate]	0.925	0.995	1.37	1.11	0.78	1.14
Cc1c(C(=O)NN2CCCCC2)nn(-c2ccc(Cl)cc2Cl)c1-c1ccc(Cl)cc1 [Rimonabant]	1.92	1.17	1.04	0.895	0.664	1.22
Cc1cc([C@@H](C)Nc2ccccc2C(=O)O)c2nc(N3CCOCC3)cc(=O)n2c1	1	1.82	1.52	1.71	1.59	3.2
OCC(CO)N[C@H]1C[C@](O)(CO)[C@@H](O)[C@H](O)[C@H]1O [Voglibose]	0.92	0.919	0.846	0.977	1.06	1.34
C[C@H](CCC(=O)NCCS(=O)(=O)O)[C@H]1CC[C@H]2[C@@H]3[C@@H](O)C[C@@H]4C[C@H](O)CC[C@]4(C)[C@H]3CC[C@]12C [Tauroursodeoxycholic Acid (TUDCA)]	0.663	1.8	0.772	1.04	0.686	1.23
CCNC(=O)[C@@H]1CCCN1C(=O)[C@H](CCCNC(=N)N)NC(=O)[C@H](CC(C)C)NC(=O)[C@@H](CC(C)C)NC(=O)[C@H](Cc1ccc(O)cc1)NC(=O)[C@H](CO)NC(=O)[C@H](Cc1c[nH]c2ccccc12)NC(=O)[C@H](Cc1c[nH]cn1)NC(=O)[C@@H]1CCC(=O)N1 [Leuprolide Acetate]	0.73	0.754	0.992	0.659	0.515	0.971
Cc1ccc(Nc2c(F)cccc2Cl)c(CC(=O)O)c1 [Lumiracoxib]	1.54	0.989	0.9	1.33	0.549	1.36
C[C@@H](O[C@H]1OCCN(Cc2n[nH]c(=O)[nH]2)[C@H]1c1ccc(F)cc1)c1cc(C(F)(F)F)cc(C(F)(F)F)c1 [Aprepitant]	1.15	1.83	0.905	1.05	1.43	1.3
CN(C)CCCOc1nn(Cc2ccccc2)c2ccccc12 [Benzydamine HCl]	1.26	0.962	1.75	1.24	0.87	1.33
CCN1CCN(c2ccc(Nc3cc(N(C)C(=O)Nc4c(Cl)c(OC)cc(OC)c4Cl)ncn3)cc2)CC1 [BGJ398 (NVP-BGJ398|Infigratinib)]	3.87	4	2.87	3.62	2.39	4.1
CC(=O)Oc1ccc(C(c2ccc(OC(C)=O)cc2)c2ccccn2)cc1 [Bisacodyl]	1.2	1.2	0.531	3.08	0.712	1.41
C[C@H]1c2cccc(O)c2C(=O)C2=C(O)[C@]3(O)C(=O)C(C(N)=O)=C(O)[C@@H](N(C)C)[C@@H]3[C@@H](O)[C@@H]21 [Doxycycline]	1.5	1.3	0.845	0.954	0.564	1.67
COCCOC(=O)C1=C(C)NC(C)=C(C(=O)OC(C)C)C1c1cccc([N+](=O)[O-])c1 (stereo unspecified) [Nimodipine]	1.59	1.37	1.08	1.08	1.96	1.09
O=P(O)(O)C(O)(Cn1ccnc1)P(=O)(O)O [Zoledronic Acid]	0.951	1.23	0.9	1.37	2.13	1.11
O=C(NCCO[N+](=O)[O-])c1cccnc1 [Nicorandil]	1.26	0.857	1.26	1.09	0.784	1.38
CC1(C)OCCn2c1nc1c(N3CCOCC3)nc(-c3cnc(N)nc3)nc12	2.79	2.94	2.05	4.44	2.32	2.93
CCOC(=O)C1=C(COCCN)NC(C)=C(C(=O)OC)C1c1ccccc1Cl (stereo unspecified) [Amlodipine Besylate]	1.08	0.672	0.871	1.18	1.64	1.07
CC1CCc2c(N3CCC(O)CC3)c(F)cc3c(=O)c(C(=O)O)cn1c23 (stereo unspecified) [Nadifloxacin]	1.05	0.818	0.896	1.14	0.855	0.748
C=CC1=C(C(=O)O)N2C(=O)[C@@H](NC(=O)/C(=N\OCC(=O)O)c3csc(N)n3)[C@H]2SC1 [Cefixime]	1.35	0.916	0.778	1.38	0.6	1.73
O=C(O)C(Cc1ccccc1[N+](=O)[O-])=NNc1nc(-c2ccc(Cl)c(Cl)c2)cs1 (mixture of isomers)	0.716	1.16	0.992	2.32	0.514	0.642
CC(C)NCC(O)COc1cccc2[nH]c3ccccc3c12 (stereo unspecified) [Carazolol]	1.27	0.789	1.12	0.974	1.07	1.31
N#Cc1ccc(C(c2ccc(C#N)cc2)n2cncn2)cc1 [Letrozole]	3.04	1.88	1.67	3.14	1.48	2.31

SMILES	Euclidean distance (786-O)	Euclidean distance (A549)	Euclidean distance (DU145)	Euclidean distance (FB)	Euclidean distance (HEPG2)	Euclidean distance (OVCAR4)
Nc1nc(OCc2ccccc2)c2nc[nH]c2n1 [O6-Benzylguanine]	1.02	0.825	0.926	1.41	0.548	0.833
CC(C[N+](C)(C)C)OC(N)=O (stereo unspecified) [Bethanechol chloride]	1.22	0.995	0.866	0.979	1.03	0.949
C[C@@H](O)[C@@H]1NC(=O)[C@H](CCCCN)NC(=O)[C@@H](Cc2c[nH]c3ccccc23)NC(=O)[C@H](Cc2ccccc2)NC(=O)[C@@H](NC(=O)[C@H](N)Cc2ccccc2)CSSC[C@@H](C(=O)N[C@H](CO)[C@@H](C)O)NC1=O [Octreotide Acetate]	1.6	1.39	1.08	0.734	0.782	1.45
CCCN(CCC)C(=O)C1=Cc2ccc(-c3ccc(C(=O)N4CCCC4)cc3)cc2N=C(N)C1 [Motolimod (VTX-2337)]	1.67	2.04	1.35	1.27	2.18	2.2
NC(=O)c1cccnc1 [Nicotinamide (Vitamin B3)]	0.857	0.597	2.86	0.938	0.669	1.28
N=C(N)NCCN1CCCCCCC1 [Guanethidine Monosulfate]	1.05	1.78	0.775	1.38	0.975	1.68
CC(C)NC(=N)NC(=N)Nc1ccc(Cl)cc1 [Proguanil]	1.21	1.28	0.798	0.927	0.823	1.25
NCCCC[C@H](N[C@@H](CCc1ccccc1)C(=O)O)C(=O)N1CCC[C@H]1C(=O)O [Lisinopril dihydrate]	1.2	0.621	0.821	0.86	0.746	1.51
CC/C(=C(\c1ccc(O)cc1)c1ccc(OCCN(C)C)cc1)c1ccccc1 [4-Hydroxytamoxifen]	3.21	2.74	2.16	2.61	4.31	2.89
N[C@@H]1CCCCN(c2c(F)cc3c(=O)c(C(=O)O)cn(C4CC4)c3c2Cl)C1 [Besifloxacin HCl]	0.849	1.19	0.808	0.781	0.864	0.585
Clc1ccc2c(c1)C(N1CCNCC1)=Nc1ccccc1O2 [Amoxapine]	1.43	1.02	1.12	1.06	0.744	1.09
CCCCOc1ccc(CC(=O)NO)cc1 [Bufexamac]	1.36	1.11	0.87	1.25	0.883	1.39
CN(C)CCCCC(=O)Nc1ccc(NC(=S)NC(=O)c2ccc(C(C)(C)C)cc2)cc1 [Tenovin-6]	2.9	3.08	1.61	3.01	3.46	1.95
OC[C@@H](O)[C@@H](O[C@@H]1O[C@H](CO)[C@H](O)[C@H](O)[C@H]1O)[C@H](O)[C@@H](O)CO [Lactitol]	0.637	0.843	0.537	0.733	0.29	1.17
O=C(O[C@@H]1C[C@@H]2C[C@H]3C[C@H](C1)N2CC3=O)c1c[nH]c2ccccc12 [Dolasetron]	1.37	2.35	2.37	1.37	0.624	2.04
C[C@@H](NCCCc1cccc(C(F)(F)F)c1)c1cccc2ccccc12 [Cinacalcet HCl]	1.32	1.57	1.89	1.06	1.85	1.42
C#Cc1cccc(Nc2ncnc3cc(OC)c(OCCCCCCC(=O)NO)cc23)c1	3.46	4.62	2.02	3.43	1.85	1.93
CC1(C)S[C@@H]2[C@H](NC(=O)[C@H](N)c3ccc(O)cc3)C(=O)N2[C@H]1C(=O)O [Amoxicillin Sodium]	1.03	1.17	1.56	1.06	1.08	1.78
CSCC[C@H](N)C(=O)O [L-methionine]	1.08	0.829	1.25	0.928	0.685	1.71
NC(=O)N1c2ccccc2CC(=O)c2ccccc21 [Oxcarbazepine]	2.18	1.39	1.26	1.19	1.13	1.57
CC(C)(Oc1ccc(Cl)cc1)C(=O)O [Clofibric Acid]	0.903	0.74	0.644	0.793	0.498	0.547
O=c1ccc2cc(O)c(O)cc2o1 [Esculetin]	1.31	0.797	1.69	0.959	1.2	0.988
Nc1ncnc2c1ncn2[C@@H]1O[C@H](CO)[C@@H](O)[C@H]1O [Adenosine]	1.13	2.77	1.12	0.92	0.753	1.22
